Assay outcomes: PubChem BioAssay, The Scripps Research Institute Molecular Screening Center
In the library only some 4.1% were active in any assay of this set; here they are far more common.
ssDAF-12 act = activates DAF-12 receptor from parasite S. stercoralis | actives 1% (n = 370,000) | AID 652126 | HEK293 ssDAF-12/GRIP1 lit1-tk-luc reporter, luminescence; % of 3 µM dafachronic acid response | activation, % at 6.8 µM;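 active means activation above the mean over all tested compounds plus 3 SD, cut at about 0.9% in these data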;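 further: 0% = DMSO-only wells and 100% = 3 µM delta7-dafachronic acid wells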
hcDAF-12 act = H. contortus DAF-12 activation, primary screen; activation, % at 6.8 µM; HEK293 hcDAF-12 lit1-tk-luc reporter, luminescence; 0% DMSO, 100% Δ7-dafachronic acid; actives 1.4% (n = 370,000);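 active means activation above the mean of all tested compounds plus 3 SD, cut at about 5.5% in these data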;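 further: 100% = response to 3 µM Δ7-dafachronic acid high control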
hgDAF12 agonist = hgDAF-12 agonism, primary luciferase screen | HEK293 GAL4-hgDAF12 UAS-luciferase reporter, agonist luminescence; normalized to butyrate control | activation, % at 6.8 µM | actives 1.8% (n = 370,000) | AID 687014;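 active means activation above a cutoff set at the mean of all screened compounds plus 3 SD, cut at about 10% in these data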;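 further: 0% = DMSO wells and 100% = sodium butyrate wells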
DAX1 inh-1 = inhibitors of DAX1 repression of SF-1 activated StAR promoter; HEK293T StAR-luciferase reporter, SF-1/DAX-1 repression relief; inhibition, % at 6.8 µM; actives 1.1% (n = 370,000); AID 652010;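 active means inhibition above the mean over all tested compounds plus 3 SD, cut at about 3.6% in these data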;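 further: 0% = DAX-1 cells with DMSO and 100% = cells lacking DAX-1 with DMSO; higher inhibition means more luminescence from relief of DAX-1 repression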
DAX1 inh-2 = NR0B1 (DAX1) inhibition; inhibition, % at 6.75 µM; AID 504766; actives 0.99% (n = 340,000); HEK293 Gal4-DAX1 luciferase reporter, luminescence; P51843;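 active means inhibition above the mean over all tested compounds plus 3 SD, cut at about 4.2% in these data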;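 further: 0% = DAX1-transfected cells with DMSO and 100% = empty-vector control cells with DMSO; inhibition shows as a rise in luminescence from relieved DAX1 repression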
Target sequence (P51843 207-470 limits assumed): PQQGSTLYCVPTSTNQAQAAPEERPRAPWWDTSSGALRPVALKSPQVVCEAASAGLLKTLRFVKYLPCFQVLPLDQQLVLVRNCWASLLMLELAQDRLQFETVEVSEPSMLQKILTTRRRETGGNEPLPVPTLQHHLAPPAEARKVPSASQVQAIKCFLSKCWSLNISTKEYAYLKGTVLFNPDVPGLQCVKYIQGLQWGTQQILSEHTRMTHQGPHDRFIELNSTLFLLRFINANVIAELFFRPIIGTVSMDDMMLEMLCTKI
An asterisk follows results filed as active; . = not tested or not shown.

SMILES | ssDAF-12 act | hcDAF-12 act | hgDAF12 agonist | DAX1 inh-1 | DAX1 inh-2
S=P(c1ccccc1)(c1ccccc1)c1cnc2ccccn12 | -2 | -1 | 0 | . | .
C=CCn1c(O)c(C(C)=NCc2ccco2)c(=O)[nH]c1=O | -1 | -2 | 0 | 1 | 2
Nc1c2c(nc3ccccc13)CCN(Cc1ccccc1)C2 | 0 | 6.1* | 4 | 0 | 1
Cc1cc(C(=O)Nc2ccccc2)nn1C(C)(C)C | -1 | 2 | 5 | 1 | 3
CO[C@H]([C@H](C)/C=C/N(C)C=O)[C@@H](C)C(=O)CC[C@H](C)[C@H](O)[C@H](C)[C@H]1OC(=O)/C=C/C(C)=C/[C@H](O)[C@H](OC)C[C@@H]2C=CC[C@@H](C[C@H](OC)[C@@H](CO)[C@@H](OC)C[C@@H](OC)[C@@H]1C)O2 | -1 | -1 | -9 | . | .
CC(=NNC(=S)N1CC2CCC(CC2)C1)c1nccs1 | 0 | 5 | 12* | -1 | -4
Cn1cccc1/C=C1/C(=O)NC(=O)N(C(C)(C)C)C1=O | -1 | -1 | -2 | -1 | 4.8*
CCC(NC(=O)OCc1ccccc1)P(=O)(Oc1ccccc1)Oc1ccccc1 (configuration not stated) | -1 | -3 | 1 | -1 | .
Cn1cccc1/C=C1\C(=O)NC(=O)N(Cc2ccccc2Cl)C1=O | -1 | 1 | 0 | 0 | 3
Cc1cc(/C=C2/C(=O)NC(=O)N(c3ccc(Br)cc3)C2=O)c(C)n1C | 0 | 5.9* | 3 | 0 | 3
O=c1c([N+](=O)[O-])cn(O)cc1[N+](=O)[O-] | -1 | 1 | 5 | -1 | 4.4*
O=C(CN1C(=O)[C@@H](Cc2c[nH]c3ccccc23)N=C(c2ccccc2)c2ccccc21)NC1CCCCC1 | -1 | -1 | 1 | 1 | .
O=C1OC(c2ccc(Cl)cc2)=N/C1=C\N1CC2CC(C1)c1cccc(=O)n1C2 (configuration not stated) | 1.6* | -1 | 5 | 0 | 2
COc1ccc(NC(=S)NC(NC(=O)CF)C(Cl)(Cl)Cl)c([N+](=O)[O-])c1 (configuration not stated) | -1 | 0 | 2 | 0 | -1
COc1cc(C=C2C(=O)NC(=O)NC2=O)ccc1OCc1ccc([N+](=O)[O-])cc1 | -1 | 3 | 13* | 2 | 2
CSc1nc(Cl)c(Br)c(N2CC2)n1 | -1 | 0 | -2 | 1 | 4.6*
COc1cc(C(=O)N2C[C@H]3C[C@@H](C2)c2cccc(=O)n2C3)cc(OC)c1OC | 0 | -1 | 1 | 0 | 4.9*
Nc1ccc(Cl)c(Cl)c1 | 1.1* | 0 | 2 | 0 | 0
Fc1cccc(F)c1-c1nc(-c2ccc(Cl)cc2)no1 | 1.8* | 3 | 8 | 0 | 2
CS(=O)(=O)N1Cc2cc(Br)ccc2-n2nncc2C1 | -1 | 1 | 0 | 0 | .
CN(C)c1ccc(/C=C2\C(=O)NC(=O)N(CCc3ccc(F)cc3)C2=O)cc1 | -2 | -1 | -1 | 0 | 5.5*
CC(=O)O[C@@]12CO[C@@H]1C[C@H](O)[C@@]1(C)C(=O)[C@H](O)C3=C(C)[C@@H](O)C[C@@](O)([C@@H](OC(=O)c4ccccc4)C12)C3(C)C (some centres not stated) | -1 | 0 | 1 | 1 | 4.3*
CCc1cc(OC)c(CCN)cc1OC | 0 | -2 | 0 | 0 | .
CCOc1cc(/C=C2\C(=O)NC(=O)N(C)C2=O)cc([N+](=O)[O-])c1O | -2 | 0 | 4 | 0 | 13*
NC(Cc1ccc(Cl)cc1)c1csc(Nc2ccccn2)n1 (configuration not stated) | -1 | 0 | 0 | -1 | .
SMILES | ssDAF-12 act | hcDAF-12 act | hgDAF12 agonist | DAX1 inh-1 | DAX1 inh-2
O=C(Nc1nccs1)C(Cl)(Cl)Cl | -1 | 0 | 0 | 2 | 1
COc1ccc(CNCC(=O)N2CCC3(CC2)OCCO3)cc1 | -1 | -1 | 5 | 0 | 0
CC1CCN(CC(=O)c2ccccc2Cl)CC1 | 0 | 4 | 11* | 1 | 2
O=C(CSc1ccccc1)N1CCC2(CC1)OCCO2 | -1 | 3 | 4 | 3.9* | 1
O=C(O)[C@H]1NC[C@H]2C[C@H]21 | 0 | -1 | 2 | 0 | 4.8*
CCN(CC)P(c1n(C)cc[n+]1C)N(CC)CC | -1 | -1 | 0 | 0 | 6.2*
CCCCn1c(O)c(/C=C2/C=CC=N2)c(=O)[nH]c1=O | -1 | -2 | 0 | 0 | 5.4*
Brc1csc(N2CCNCC2)n1 | -1 | -1 | -1 | . | .
CN(C)C(=O)Oc1ccnc2cc(Cl)ccc12 | -2 | -2 | -2 | -1 | 5.5*
O=C1NC(=S)N(c2ccc(Br)cc2)C(=O)/C1=C/N1CCN(C(=O)c2ccco2)CC1 | -1 | 1 | 1 | 0 | 4.7*
O=c1[nH]c(=S)[nH]c(O)c1/C=C1/C=c2ccccc2=N1 | 0 | 5.8* | 3 | 0 | 3
N/C(=N\N=C\c1ccc(O)cc1O)N[N+](=O)[O-] | -1 | 0 | 0 | 0 | -1
CCn1c(=O)cc(OCC(=O)N2CCC3(CC2)OCCO3)c2ccccc21 | -1 | 1 | 0 | 1 | 4.4*
N#CC1=C(N)Oc2c(c(=O)sc3ccccc23)C1c1cccnc1 (configuration not stated) | -2 | 0 | 0 | 4.1* | -1
COc1ccc(-n2nc(C(=O)NCC(=O)N3CCC4(CC3)OCCO4)c3ccccc3c2=O)cc1 | -1 | 5.8* | 8 | 1 | 1
Cc1ccccc1CCC[C@H](CC1CCCCC1)CN(C)C(=O)Oc1ccccc1 | 0 | -2 | 2 | -1 | .
COc1ccc(-c2cc(=O)c3c(OC)c(OC)c(OC)cc3o2)cc1 | -2 | -4 | 0 | -2 | -3
O=C(NCCN1CCC2(CC1)C(=O)NCN2c1ccccc1)c1ccc(Cl)c(Cl)c1 | -1 | 0 | 3 | 1 | .
Cc1ccc(/C=C2\C(=O)NC(=S)N(c3ccc(F)cc3)C2=O)s1 | 0 | 4 | 7 | 4.0* | 0
COc1ccc2cc(C(=O)C3CCCN(C4CCOCC4)C3)ccc2c1 (configuration not stated) | -2 | 3 | -3 | 4.4* | 1
N#CC1=C(N)Oc2c(c(=O)oc3ccccc23)C1c1ccncc1 (configuration not stated) | -2 | -2 | 0 | -1 | 0
CCOC(=O)[C@]12Cc3cc(OC)ccc3[C@H]1N(C1CCCCC1)C(=O)c1cc(OC)ccc12 | -1 | -2 | 0 | -1 | .
Clc1ccc2[nH]c3c(c2c1)CCNC3 | 0.9* | -2 | 1 | 0 | 3
C[C@H]1CCCC(=O)CCC/C=C/c2cc(O)cc(O)c2C(=O)O1 | -2 | -4 | -7 | -1 | 1
Cc1cc(/C=C2\C(=O)NC(=O)N(c3cccc(Br)c3)C2=O)c(C)n1C | -1 | 0 | 0 | 0 | 2
CN1c2ccc(Br)cc2[C@H]2NCC[C@H]2[C@H]1CO | 0 | 4 | 2 | -1 | .
CN(C)c1ccc([N+](=O)[O-])c([N+](=O)[O-])c1 | -1 | 1 | -2 | 0 | 4.4*
